From PubChem BioAssay (NCI)
The panel holds about 83,000 compounds, 20% with a hit somewhere; the sample as a whole holds those more often.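 A percent growth of 40 corresponds to 60% growth inhibition; 0 means no net growth; -100 means all cells died. Active threshold: below 10.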 Unmarked numbers belong to inactive results. Calls of active or inactive are those of the source.

Experiments:
Assay in all cases: NCI-60 one-dose screen, 48 h (100 = growth as untreated, 0 = no growth, -100 = all killed)
Conditions in all cases: 10 µM unless noted
[1] = tested on: SR leukemia
[2] = tested on: RPMI-8226 leukemia
[3] = tested on: OVCAR-8 ovarian
[4] = tested on: OVCAR-5 ovarian
[5] = tested on: OVCAR-4 ovarian
[6] = tested on: SK-OV-3 ovarian
[7] = tested on: IGROV1 ovarian
[8] = tested on: OVCAR-3 ovarian
[9] = tested on: HS 578T breast
[10] = tested on: NCI/ADR-RES ovarian

| Compound | growth [1] | growth [2] | growth [3] | growth [4] | growth [5] | growth [6] | growth [7] | growth [8] | growth [9] | growth [10] |
| --- | --- | --- | --- | --- | --- | --- | --- | --- | --- | --- |
| CN1CCN(CCCOc2cccc3nc(Nc4cc(Cl)cc(Cl)c4)ccc23)CC1 | -30.2% (active) | -14.8% (active) | 51.4% | 3.71% (active) | 42.7% | 90.2% | 42.8% | 26.3% | 37.5% | 6.46% (active) |
| CCOC(=O)c1c(C)oc2ncnc(N3CCN(C(=S)Nc4ccccc4)CC3)c12 | 94.5% | 83.3% | 94% | 90% | 85.1% | 96.9% | 95.4% | 103% | 87% | 90.3% |
| CN(C)CCN1C(=O)c2cccc3c(N)ccc(c23)C1=O | -19.2% (active) | 4.13% (active) | 18.1% | 36.5% | 41.6% | 32.2% | 27.6% | 21.8% | 56.8% | 40% |
| Cc1nn(-c2cc(=O)[nH]c3ccccc23)c(N)c1C#N | 105% | 99.9% | 99.2% | 101% | 105% | 111% | 77.7% | 106% | 98.6% | 108% |
| CCN(CC)c1ccc(-c2cc(-c3cc(OC)c(OC)c(OC)c3)nc(N3CCOCC3)c2C#N)cc1 | -8.39% (active) | -33.1% (active) | -28.4% (active) | 5.94% (active) | 38.2% | 51.8% | 19.5% | 32.8% | 55.8% | 27.6% |
| O=C1CSC(=S)N1CCc1ccc(O)cc1 | 26.4% | 37.9% | 92.6% | 101% | 89.5% | 99.2% | 101% | 78.3% | 84.3% | 94.7% |
| CSc1nc2c(c(=O)[nH]1)C1(C(=O)Nc3ccccc31)c1c(nc(SC)[nH]c1=O)N2 | 98.8% | 108% | 110% | 93.9% | 109% | 114% | 102% | 105% | 106% | 108% |
| COC(=O)c1ccc(NC(=O)c2ccc(-c3cccc([N+](=O)[O-])c3)o2)cc1 | 114% | 102% | 103% | 109% | 92.7% | 98.1% | 91.6% | 101% | 92.2% | 99% |
| O=C(O)c1c(=O)cccc2ssc12 | -9.58% (active) | 4.35% (active) | 24.1% | -52.8% (active) | -37.1% (active) | 39.1% | 76.1% | -34.3% (active) | 22.4% | 29.2% |
| O=C(CN1CCCCC1)Nc1ccc2oc(=O)ccc2c1 | 84.4% | 90.7% | 97.8% | 122% | 120% | 109% | 102% | 111% | 97% | 107% |
| CSc1ccc(SC2c3ccc(C)cc3Oc3nc(N)c(C#N)c(N)c32)cc1 (stereo not given) | -22.9% (active) | -38% (active) | -92% (active) | -80.8% (active) | -94.8% (active) | 15.1% | -86.2% (active) | -94.7% (active) | -8.07% (active) | -18.6% (active) |
| COc1ccc(-c2cc(Nc3ccnc(N4CCOCC4)n3)on2)cc1 | 31.1% | 25.2% | 37.2% | 46.6% | 62.1% | 43.2% | 43.1% | -17.6% (active) | 18.7% | 10.8% |
| Cc1cc(C)nc(SC2=C(Nc3cccc(Cl)c3C)C(=O)N(Cc3ccccc3)C2=O)n1 | 31.8% [30 µM] | 12.5% [30 µM] | 64.2% [30 µM] | 81.8% [30 µM] | 49% [30 µM] | 91.6% [30 µM] | 73% [30 µM] | 64.6% [30 µM] | 60.7% [30 µM] | 52.1% [30 µM] |
| O=C1c2cccc3cccc(c23)C(=O)N1CCCCN1CCN(CCCCOc2ccc(-c3nc4ccc(N5CCOCC5)cc4[nH]3)cc2)CC1 | -65% (active) | 32.4% | 22% | 109% | 79.4% | 95.9% | 68.9% | 100% | 86.6% | 76.6% |
| CCOC(=O)c1csc(NC(=O)COc2cccc(/C=C3\CSc4ccccc4C3=O)c2)n1 | -86.4% (active) | -71.2% (active) | 20.3% | 56.4% | 83.6% | 35% | 1.28% (active) | -25.7% (active) | -11% (active) | 44.1% |
| CC1SC(c2ccc(N(C)C)cc2)N(NC(=O)C(O)(c2ccccc2)c2ccccc2)C1=O (stereo not given) | 90% | 60.1% | 77.4% | 104% | 95.7% | 97.6% | 80.5% | 95% | 103% | 95% |
| Cc1cc(C)nc(SC2=C(Nc3cccc(Cl)c3)C(=O)N(Cc3ccccc3)C2=O)n1 | 28.8% [30 µM] | 23.3% [30 µM] | 52.5% [30 µM] | 107% [30 µM] | 61.9% [30 µM] | 113% [30 µM] | 43.3% [30 µM] | 68.6% [30 µM] | 97.8% [30 µM] | 55.5% [30 µM] |
| NC(=O)c1cc(I)ccc1NC(=O)/C=C/c1ccccc1Cl | -30.4% (active) | -11.5% (active) | 31.3% | 38.2% | 9.92% (active) | 4.87% (active) | 77.5% | -40.8% (active) | -17.6% (active) | 8.88% (active) |
| NC(=NC1C2CC3CC(C2)CC1C3)Nc1ccc(I)cc1 (stereo not given) | -10.1% (active) | 20.6% | 70.1% | 38.9% | 20.2% | 77.6% | 4.42% (active) | 53.9% | 33% | 49.5% |
| CC/C=C\C/C=C\C[C@H]1C/C=C2/C(=O)C=C[C@@H]2C/C=C\CCC(=O)O1 | 0.464% (active) | -14.6% (active) | 7.21% (active) | 44.6% | 26.7% | 40.9% | 13.1% | 2.66% (active) | 43.6% | 17.9% |
| C=C1C(=O)O[C@H]2[C@H]1CC/C(COC(=O)NCCc1ccc(OC)c(OC)c1)=C\CC[C@@]1(C)O[C@@H]21 | 11.2% | 28.8% | 51% | 82.8% | 49.9% | 99.3% | 55.9% | 25.8% | 91.1% | 103% |
| CN1CCN(c2nc(NCCCNc3ccnc4cc(Cl)ccc34)c3ccccc3n2)CC1 | -25.3% (active) | 8.13% (active) | 38.8% | 84.8% | 59.8% | 66.6% | 70.7% | 75.8% | 79.5% | 96.3% |
| Cc1ccc(O)c(N2C(=NCc3ccco3)NS(=O)(=O)c3cnccc32)c1 | 71.3% | 65.7% | 64.5% | 92.4% | 107% | 117% | 94.2% | 96.9% | 113% | 95.2% |
| NC(=O)c1cc(Cl)ccc1NC(=O)/C=C/c1ccccc1 | -34.1% (active) | 12.8% | 51.2% | 54.6% | 40.7% | 3.73% (active) | 88.6% | -30.3% (active) | 7.85% (active) | 10.8% |
| O=C(Oc1cccnc1)c1ccsc1Nc1ccnc(C(F)(F)F)c1 | 17.6% | 27.6% | 84% | 102% | 60.2% | 88.2% | 35.9% | 100% | 109% | 60.4% |
| Cn1c(NCCc2ccc(O)c(O)c2)nc2c1c(=O)n(Cc1ccc(Cl)c(Cl)c1)c(=O)n2C | 56% | 19.1% | 74.4% | 83.1% | 52.8% | 81% | 32% | 64.9% | 75.6% | 77.3% |
